The list is not random: actives were taken first. Their share in the collection is about 11%.
IMPase inh: qHTS Assay for Identifying the Cell-Membrane Permeable IMPase Inhibitors; CHO-M1 cells, IP1 accumulation, HTRF TR-FRET ratio; inhibition (IP1 accumulation), % at 46.1 µM; 120,000 tested, under 10 active; Inositol monophosphatase 1 (Rattus norvegicus), P97697; active = well fitted curve in the direction sought with a large enough effect in the signal ratio, not every such curve was filed as active; inconclusive = small, poorly fitted or top-dose-only effect, or a change in a side signal; inactive = no such curve, though single readings can be large or run the other way; the % refers to the signal ratio;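 note: cells stimulated with carbachol in lithium chloride buffer; higher means more IMPase inhibition seen as more IP1 and lower FRET ratio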
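Cellular IMPase inhibition is scored as a rise in cytosolic IP1, detected by competitive TR-FRET between d2-labelled IP1 and a europium anti-IP1 antibody. M1-expressing CHO cells were stimulated with carbachol for 30 min at 37C, with lithium (50 mM LiCl) present in the buffer.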
PNC assembly inh: High Content Assay for Compounds that inhibit the Assembly of the Perinucleolar Compartment. 3.1% of 140,000 active. activity change (PNC), negative = inhibition, % at 10 µM. AID 2417, 2010. PC3M PTB-GFP, PNC prevalence imaging, 16 h; stronger effect = lower value;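 active = readout at or below -70, meaning at least 70% loss of cells showing the perinucleolar compartment, a nuclear body marking cancer cells; inconclusive = readout between -30 and a set limit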
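Read-out is percentage of cells bearing a perinucleolar compartment, from automated 20x imaging of fixed, Hoechst-stained PC3M PTB-GFP cells. Cells were seeded 4 h, then exposed 16 h to compound (23 nl of library stock) in duplicate plates.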
ALDH1A1 inh: qHTS Assay for Inhibitors of Aldehyde Dehydrogenase 1 (ALDH1A1); Purified ALDH1A1, NADH fluorescence, propionaldehyde substrate; 7.3% of 220,000 active; Aldehyde dehydrogenase 1A1 (Homo sapiens), P00352; Potency, µM (series often up to 75.3 µM), usual class: inhibitors; active = well fitted inhibition curve with a large enough effect, not every such curve was filed as active; inconclusive = small, poorly fitted or top-dose-only effect, or another doubt; inactive = no such curve, though single readings can be large or run the other way
HPGD block: qHTS Assay for Inhibitors of HPGD (15-Hydroxyprostaglandin Dehydrogenase) | 4.3% of 150,000 active | 15-hydroxyprostaglandin dehydrogenase [NAD(+)] (Homo sapiens), P15428 | AID 894, 2007 | purified HPGD, NADH fluorescence kinetic, PGE2 substrate | Potency, µM, hits mostly inhibitors; active = well fitted inhibition curve with a large enough effect, not every such curve was filed as active; inconclusive = small, poorly fitted or top-dose-only effect, or another doubt; inactive = no such curve, though single readings can be large or run the other way
Target sequence (P15428 whole entry, looked up): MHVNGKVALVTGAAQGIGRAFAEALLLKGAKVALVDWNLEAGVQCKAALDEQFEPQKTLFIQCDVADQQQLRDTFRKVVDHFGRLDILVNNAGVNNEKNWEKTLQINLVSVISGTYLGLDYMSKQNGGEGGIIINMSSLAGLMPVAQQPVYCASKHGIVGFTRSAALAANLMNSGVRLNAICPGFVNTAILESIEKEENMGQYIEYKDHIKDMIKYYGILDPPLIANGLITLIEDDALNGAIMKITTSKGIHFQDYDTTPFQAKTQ
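20 nM HPGD preincubated 15 min at room temperature with compound in 50 mM Tris-HCl pH 8, 0.01% Tween 20. Started with 1 mM NAD+ and 30 uM prostaglandin E2; NADH fluorescence (360/450 nm) read 5 times over 30-s intervals, last minus first.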
NPSR antag: qHTS Assay for Antagonists of the Neuropeptide S Receptor: cAMP Signal Transduction; Q6W5P4; CHO-NPSR cells, cAMP TR-FRET, antagonist mode; Potency, µM (titrated, usually from 38.3 µM), hits mostly inhibitors; 1% of 220,000 active; note: nearly all actives have a fitted effect of over 50% in size
Target sequence (Q6W5P4 whole entry, looked up): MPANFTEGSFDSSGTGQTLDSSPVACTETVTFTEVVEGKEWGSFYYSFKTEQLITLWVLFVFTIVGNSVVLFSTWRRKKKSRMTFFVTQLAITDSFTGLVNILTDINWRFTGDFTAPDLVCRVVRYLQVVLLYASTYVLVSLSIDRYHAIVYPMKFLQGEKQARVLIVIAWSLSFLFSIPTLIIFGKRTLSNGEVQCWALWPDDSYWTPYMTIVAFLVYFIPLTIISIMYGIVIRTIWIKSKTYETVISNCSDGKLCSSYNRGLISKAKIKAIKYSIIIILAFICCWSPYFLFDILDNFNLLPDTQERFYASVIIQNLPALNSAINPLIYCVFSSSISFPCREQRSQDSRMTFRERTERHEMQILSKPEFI
IMPase Li cell: qHTS Assay for Identifying the Cell-Membrane Permeable IMPase Inhibitors: Potentiation with Lithium | Potency, µM (series often up to 59.4 µM), usual class: inhibitors | CHO-M1 cells, IP1 TR-FRET (IP-One), carbachol + lithium | 0.35% of 210,000 active;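 note: IP1 builds up when IMPase is blocked and the TR-FRET signal falls; nearly all actives have a fitted effect of over 50% in size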
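CHO-M1, 2000 cells/well, 16–30 h culture; cpd + low Li+, 30 min 37C; lysis with d2-IP1/Eu-anti-IP1 Ab, 10 min RT; TR-FRET 665/620 ratio and 620 channel; AC50 via Hill.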
Each line names hits and unclear results; the compound was inactive in the other large screens; ! = not confirmed by another sample. Unless noted, calls come from the whole dose curve; as a rule, active = well fitted curve in the direction sought with a large enough effect; inconclusive = small, poorly fitted or top-dose-only effect, or another doubt; inactive = no such curve, though single readings can be large; an effect the other way counts as inactive or inconclusive.

COC(=O)c1cc(OC)c(OC)cc1NC(=O)CSc1nnnn1Cc1ccccc1	ALDH1A1 inh 13µM, HPGD block inconclusive
COc1cc(C(=O)N2CCN(C(=O)C3CC3)CC2)cc(OC)c1OC	none
Cc1ccc(OC(=O)COc2ccccc2C)c(-n2nc3ccccc3n2)c1	ALDH1A1 inh 32µM, HPGD block inconclusive, NPSR antag inconclusive
COc1ccc(CN(C(=O)c2cnccn2)C(C(=O)NC(C)(C)C)c2cc(OC)c(OC)c(OC)c2)cc1 (stereo not given)	PNC assembly inh -95 (no result: IMPase inh)
CC(=O)c1ccc(NC(=O)c2cc3nc4c(c(C(F)(F)F)n3n2)CCCC4)cc1	ALDH1A1 inh inconclusive
c1ccc(OCc2nc3c4c(ncn3n2)-c2ccccc2CC42CCCC2)cc1	PNC assembly inh -125, ALDH1A1 inh inconclusive (no result: IMPase inh)
CCOC(=O)C1(CCc2ccccc2)CCN(C(=O)CCc2cnccn2)CC1	ALDH1A1 inh inconclusive (no result: IMPase inh, PNC assembly inh, HPGD block)
O=C(CNc1cccc(Cl)c1)NNC(=S)NCc1ccccc1	none (no result: IMPase inh, PNC assembly inh, HPGD block)
CCc1nnc(NC(=O)c2ccc(Cl)c(S(=O)(=O)N3CCc4ccccc4C3)c2)s1	none (no result: IMPase inh)
CCN(CC)C(=O)c1sc(NC(=O)c2ccc(OC)c([N+](=O)[O-])c2)c(C#N)c1C	HPGD block 18µM
c1ccc2sc(Nc3nc4cc5c(cc4s3)OCO5)nc2c1	PNC assembly inh -124, ALDH1A1 inh inconclusive, HPGD block inconclusive (no result: IMPase inh)
O=S(=O)(NC(=NCc1ccccc1)c1ccccc1F)c1ccccc1	none (no result: IMPase inh, PNC assembly inh, HPGD block)
CCOc1cc(C(c2c(C)[nH]n(-c3ccccc3)c2=O)c2c(C)[nH]n(-c3ccccc3)c2=O)ccc1O	none (no result: PNC assembly inh, ALDH1A1 inh, HPGD block, NPSR antag, IMPase Li cell)
O=C(Cc1cc(=O)[nH][nH]1)N/N=C/c1c(Cl)cccc1Cl	PNC assembly inh inconclusive, ALDH1A1 inh 11µM!, HPGD block 14µM
CCOC(=O)/C=c1\s/c(=C(\C#N)C(=O)OCC)n(-c2ccccc2)c1=O	NPSR antag inconclusive
Cc1ccc2[nH]c(=O)c(CN(C(=O)c3cccs3)c3ccccc3)cc2c1	PNC assembly inh -85, IMPase Li cell inconclusive
N#CC1=C(C2CC2)CC(c2ccccc2)C(C#N)=C1N (stereo not given)	ALDH1A1 inh inconclusive
O=C(Nc1ccc2c(c1)OCCO2)C1CCCN(S(=O)(=O)c2cccc3nsnc23)C1 (stereo not given)	PNC assembly inh -113
CCn1c(SCC(=O)c2ccccc2)nnc1-c1ccoc1C	ALDH1A1 inh inconclusive
COc1cc(OC)c(C2N(c3ccccn3)C(=O)C3CCCN32)cc1OC (stereo not given)	none
O=c1[nH]c(CN2CCN(c3ccccc3O)CC2)nc2scc(-c3ccccc3Cl)c12	none (no result: IMPase inh, PNC assembly inh, ALDH1A1 inh, HPGD block, IMPase Li cell)
CN1CC(c2ccccc2Cl)C2(COc3ccccc3C2=O)C12C(=O)Nc1ccccc12 (stereo not given)	PNC assembly inh inconclusive, ALDH1A1 inh 1.4µM, HPGD block inconclusive, NPSR antag inconclusive
Cn1cccc1/C=C1\SC(=S)N(NC(=O)c2ccccc2)C1=O	none (no result: IMPase inh)
O=[N+]([O-])c1ccc(NNC(=S)Nc2ccc(F)cc2)cc1	IMPase inh inconclusive, PNC assembly inh inconclusive, ALDH1A1 inh 1.3µM, HPGD block 22µM
C/C(=C\c1ccccc1)CN1CCC(C(=O)N2CCCC(C)C2)CC1 (stereo not given)	none (no result: IMPase inh, PNC assembly inh, HPGD block)
CCC(C)Sc1nc2c(c(=O)[nH]c(=O)n2C)n1Cc1ccc(Cl)cc1 (stereo not given)	ALDH1A1 inh 8.9µM
O=C(Nc1cccn2ncnc12)C(Cl)Cl	PNC assembly inh inconclusive
COc1ccc(N(C(=O)c2ccccc2C)S(=O)(=O)c2cccs2)cc1	PNC assembly inh -97, ALDH1A1 inh 11µM (no result: IMPase inh)
Cc1ccc(N=N/C(=C\O)C(=O)c2ccncc2)cc1	ALDH1A1 inh 3.98µM, NPSR antag 10µM
C/C(N)=C(/C#N)C(=O)COC(=O)c1cc(C)n(-c2ccc(F)cc2)c1C	PNC assembly inh -129.2, ALDH1A1 inh 12.6µM
O=CC1=C(N2CCOCC2)/C(=C/c2ccc(Cl)cc2)CC1	ALDH1A1 inh 11µM (no result: IMPase inh, PNC assembly inh, HPGD block)
CN(C)CC(=O)Nc1nc(-c2ccccc2)cs1	none
C/C(CC(=O)NCc1ccccc1)=N\NC(N)=S	none (no result: IMPase inh, PNC assembly inh, HPGD block)
O=c1[nH]c(CN2CCc3ccccc32)nc2scc(-c3cccs3)c12	PNC assembly inh inconclusive, ALDH1A1 inh 25µM
CCc1ccc(/C=C2\SC(N3CCCC3)=NC2=O)cc1	none (no result: IMPase inh, PNC assembly inh, HPGD block)
Cc1c(Cl)cccc1NC(=O)CN1C(=O)CSc2ncccc21	none
O=C(NC1CCCCC1)c1cccs1	HPGD block 32µM
O=C(CSc1nnc(COc2cccc3cccnc23)o1)N1CCN(C(=O)c2ccco2)CC1	PNC assembly inh -100.0
CCCN(CCC)C(=O)CC(c1ccc(F)cc1)c1ccco1 (stereo not given)	ALDH1A1 inh inconclusive, NPSR antag inconclusive
CCC1C(=O)N=C(SCC(=O)NC2CCCCC2)NC1=O (stereo not given)	ALDH1A1 inh 25µM (no result: IMPase inh, PNC assembly inh, HPGD block)
O=C(CN1CC(c2ccccc2)CC1=O)OCc1ccccc1F (stereo not given)	PNC assembly inh -91, ALDH1A1 inh 8.9µM
O=C(CSc1nnc(SCC(=O)c2ccco2)s1)c1ccco1	ALDH1A1 inh inconclusive, HPGD block 32µM
CN(CC(CC(=O)Nc1nncs1)c1ccccc1)S(=O)(=O)c1ccccc1 (stereo not given)	ALDH1A1 inh 8.9µM
O=[N+]([O-])c1ccccc1-c1ccc(C(=S)N2CCCC2)o1	ALDH1A1 inh 2.2µM (no result: IMPase inh, PNC assembly inh, HPGD block)
O=C(NC1CCCC1)C(c1ccncc1)N(Cc1cccs1)C(=O)c1csnn1 (stereo not given)	ALDH1A1 inh 3.55µM
COc1ccc(N2CCN(C(CNC(=O)c3ccc4c(c3)OCO4)c3cccnc3)CC2)cc1 (stereo not given)	none
CCOC(=O)c1ccc(NC(=O)Nc2ccc(S(N)(=O)=O)cc2)cc1	PNC assembly inh -122
CCN(CC)c1ccc(SS(=O)(=O)O)cc1	ALDH1A1 inh 13µM, HPGD block 8.9µM
O=[N+]([O-])c1cc2c(cc1/C=N/n1c(-c3ccccn3)n[nH]c1=S)OCO2	PNC assembly inh inconclusive, ALDH1A1 inh 28.2µM, HPGD block inconclusive (no result: IMPase inh)
O=C(O[C@@H]1OC2COC(=O)c3cc(O)c(O)c(O)c3-c3c(cc(O)c(O)c3O)C(=O)O[C@@H]([C@H]1O)[C@@H]2O)c1cc(O)c(O)c(O)c1	HPGD block 1.78µM (no result: IMPase inh)
CCNc1ccc(C(=O)NN=C2CCCC2)cc1[N+](=O)[O-]	ALDH1A1 inh 2.2µM (no result: IMPase inh, PNC assembly inh, HPGD block)
